{
  "source": "the antibiotic and cytotoxicity screens of Wong et al. (2023)",
  "note": "About 3,300 (8.5%) of roughly 39,000 compounds were called active. This excerpt belongs to a sample that is enriched for actives.",
  "data": [
    {"system": "HepG2", "assay": "cytotoxicity call (relative viability < 0.9)", "conditions": "10 µM", "values": [
      {"smiles": "C[C@@H]1CN([C@H](C)CO)C(=O)c2cccc(NC(=O)c3nc4ccccc4s3)c2O[C@@H]1CN(C)C(=O)Nc1cccc2ccccc12", "cytotoxicity call": "inactive"},
      {"smiles": "COc1ccc(CN(C)C[C@@H]2OCCCC[C@H](C)Oc3ccc(NC(=O)CCC(F)(F)F)cc3C(=O)N([C@H](C)CO)C[C@@H]2C)cc1", "cytotoxicity call": "inactive"},
      {"smiles": "Cc1noc(C)c1NC(=O)Nc1ccc2c(c1)CC(=O)N([C@H](C)CO)C[C@H](C)[C@H](CN(C)S(=O)(=O)c1cn(C)cn1)O2", "cytotoxicity call": "inactive"},
      {"smiles": "COc1ccc(S(=O)(=O)Nc2ccc3c(c2)C(=O)N([C@H](C)CO)C[C@H](C)[C@@H](CN(C)S(=O)(=O)c2ccc(Cl)cc2)OCCCC[C@H](C)O3)cc1", "cytotoxicity call": "inactive"},
      {"smiles": "C[C@@H]1CN([C@H](C)CO)C(=O)c2cccc(NC(=O)c3ccc(-c4nccs4)cc3)c2O[C@@H]1CN(C)Cc1ccccc1", "cytotoxicity call": "inactive"},
      {"smiles": "O=C(Nc1cccc([N+](=O)[O-])c1)C(=O)NC1CC1", "cytotoxicity call": "inactive"},
      {"smiles": "C[C@H](CO)N1C[C@H](C)[C@@H](CN(C)S(=O)(=O)c2cn(C)cn2)Oc2ccc(NC(=O)CCN3CCOCC3)cc2C1=O", "cytotoxicity call": "inactive"},
      {"smiles": "O=C(Nc1ccno1)NN1CCOCC1", "cytotoxicity call": "inactive"},
      {"smiles": "O=C(C[C@H]1CC[C@@H]2[C@H](COC[C@H](O)CN2C(=O)c2cnccn2)O1)N1CCN(c2ccccc2)CC1", "cytotoxicity call": "inactive"},
      {"smiles": "C[C@@H]1CCCCO[C@H](CN(C)S(=O)(=O)c2cccs2)[C@H](C)CN([C@H](C)CO)C(=O)c2cc(NC(=O)Cc3ccccc3)ccc2O1", "cytotoxicity call": "inactive"},
      {"smiles": "CC(C)NC(=O)N(C)C[C@H]1Oc2ccc(NS(=O)(=O)c3cccs3)cc2C(=O)N([C@H](C)CO)C[C@@H]1C", "cytotoxicity call": "inactive"},
      {"smiles": "COCC#Cc1ccc2c(c1)O[C@@H](CN(C)S(=O)(=O)c1cccc(OC)c1)[C@H](C)CN([C@@H](C)CO)S2(=O)=O", "cytotoxicity call": "inactive"},
      {"smiles": "C[C@@H]1CCCCO[C@@H](CN(C)C(=O)Nc2ccc3c(c2)OCO3)[C@H](C)CN([C@H](C)CO)C(=O)c2cc(NC(=O)Nc3ccccc3)ccc2O1", "cytotoxicity call": "active"},
      {"smiles": "C[C@H](CO)N1C[C@H](C)[C@H](CN(C)Cc2cccc(C(F)(F)F)c2)Oc2ncc(-c3cc4ccccc4o3)cc2C1=O", "cytotoxicity call": "inactive"},
      {"smiles": "C[C@@H]1CN([C@@H](C)CO)C(=O)c2cc(NC(=O)Nc3ccc(F)cc3)ccc2O[C@@H](C)CCCCO[C@H]1CN(C)Cc1ccc2c(c1)OCO2", "cytotoxicity call": "active"},
      {"smiles": "COc1ccc([Si](C)(C)[C@H]2[C@H](CCO)O[C@@]3(C(=O)N(Cc4ccc(N5C(=O)c6cccc7cccc5c67)cc4)c4ccccc43)[C@@H]2C)cc1", "cytotoxicity call": "active"},
      {"smiles": "Cc1ccc(S(=O)(=O)N(C)C[C@H]2Oc3ccc(NC(=O)CCCN(C)C)cc3C(=O)N([C@@H](C)CO)C[C@H]2C)cc1", "cytotoxicity call": "inactive"},
      {"smiles": "COc1ccc(NC(=O)N(C)C[C@@H]2OCCCC[C@@H](C)Oc3ccc(NC(=O)CCC(F)(F)F)cc3C(=O)N([C@H](C)CO)C[C@@H]2C)cc1", "cytotoxicity call": "inactive"},
      {"smiles": "COc1ccc([C@@H]([C@H](Cc2ccccc2)OC(C)=O)N2C[C@@H](CC(=O)N(C)C)[C@@H]3[C@H]([C@@H]2Cc2ccccc2)N(C)O[C@H]3c2ccccc2)cc1", "cytotoxicity call": "inactive"},
      {"smiles": "C[C@@H]1CN([C@@H](C)CO)C(=O)c2cc(NC(=O)Nc3ccccc3)ccc2O[C@@H](C)CCCCO[C@H]1CN(C)C(=O)Nc1ccc(C(F)(F)F)cc1", "cytotoxicity call": "inactive"},
      {"smiles": "C[C@@H]1CN([C@H](C)CO)C(=O)c2cccc(NC(=O)c3ccc(-c4nccs4)cc3)c2O[C@H]1CN(C)CC1CCCCC1", "cytotoxicity call": "active"},
      {"smiles": "CC(C)NC(=O)Nc1ccc2c(c1)CC(=O)N([C@@H](C)CO)C[C@@H](C)[C@H](CN(C)C(=O)Nc1ccc3c(c1)OCO3)O2", "cytotoxicity call": "inactive"},
      {"smiles": "COc1cccc(NC(=O)N(C)C[C@H]2Oc3ncc(C#Cc4ccncc4)cc3C(=O)N([C@H](C)CO)C[C@H]2C)c1", "cytotoxicity call": "active"},
      {"smiles": "CCOc1ccc(NC(=O)CC(C)O)cc1", "note": "(stereo not drawn)", "cytotoxicity call": "inactive"},
      {"smiles": "Cc1ccc(S(=O)(=O)Nc2ccc3c(c2)CC(=O)N([C@@H](C)CO)C[C@H](C)[C@@H](CN(C)S(C)(=O)=O)O3)cc1", "cytotoxicity call": "inactive"},
      {"smiles": "CCS(=O)(=O)Nc1ccc2c(c1)C(=O)N(C)[C@@H]1CC[C@@H](CC(=O)N[C@H]3CCN(Cc4ccccc4)C3)O[C@@H]1CO2", "cytotoxicity call": "inactive"},
      {"smiles": "Cc1noc(C)c1S(=O)(=O)Nc1ccc2c(c1)C(=O)N([C@@H](C)CO)C[C@@H](C)[C@H](CN(C)C(=O)NC1CCCCC1)O2", "cytotoxicity call": "inactive"},
      {"smiles": "COc1ccccc1[C@@H](NC(=O)C1CCN(CCn2cnc3c2c(=O)n(C)c(=O)n3C)CC1)c1ccccn1", "cytotoxicity call": "inactive"},
      {"smiles": "C[C@@H]1CCCCO[C@H](CN(C)C(=O)Nc2ccc(F)cc2)[C@H](C)CN([C@H](C)CO)C(=O)c2cc(NC(=O)c3ccncc3)ccc2O1", "cytotoxicity call": "inactive"},
      {"smiles": "C[C@@H]1CN([C@@H](C)CO)C(=O)c2cc(NC(=O)Nc3ccc(F)cc3)ccc2O[C@@H](C)CCCCO[C@H]1CN(C)Cc1ccccc1", "cytotoxicity call": "active"},
      {"smiles": "COc1cc(C(C)=O)ccc1O", "cytotoxicity call": "inactive"},
      {"smiles": "C[C@H](CO)N1C[C@H](C)[C@@H](CN(C)C(=O)Nc2cccc3ccccc23)OCCCC[C@H](C)Oc2ccc(NC(=O)Nc3ccc4c(c3)OCO4)cc2C1=O", "cytotoxicity call": "inactive"},
      {"smiles": "C[C@@H]1CCCCO[C@@H](CN(C)CC2CC2)[C@@H](C)CN([C@H](C)CO)C(=O)c2cc(NC(=O)Nc3ccccc3)ccc2O1", "cytotoxicity call": "inactive"},
      {"smiles": "C[C@@H]1CCCCO[C@@H](CN(C)Cc2ccccc2)[C@@H](C)CN([C@@H](C)CO)C(=O)c2cc(NS(=O)(=O)c3ccccc3)ccc2O1", "cytotoxicity call": "active"},
      {"smiles": "CCOC(=O)c1c(C)cc(OC)cc1O", "cytotoxicity call": "active"},
      {"smiles": "C[C@@]1(F)[C@H](O)[C@@H](CO)O[C@H]1n1ccc(N)nc1=O", "cytotoxicity call": "inactive"},
      {"smiles": "C[C@@H]1CN([C@@H](C)CO)C(=O)c2cccc(NC(=O)Nc3cccc4ccccc34)c2O[C@H]1CN(C)S(=O)(=O)c1ccc(F)cc1", "cytotoxicity call": "inactive"},
      {"smiles": "COc1ccc(NC(=O)N(C)C[C@@H]2Oc3ccc(NS(C)(=O)=O)cc3C(=O)N([C@H](C)CO)C[C@H]2C)cc1", "cytotoxicity call": "inactive"},
      {"smiles": "Cc1ccc(S(=O)(=O)N(C)C[C@H]2OCCCC[C@H](C)Oc3ccc(NC(=O)Cc4ccccc4)cc3C(=O)N([C@@H](C)CO)C[C@H]2C)cc1", "cytotoxicity call": "inactive"},
      {"smiles": "C[C@H]1CN([C@@H](C)CO)C(=O)c2cccc(NS(=O)(=O)c3ccc(F)cc3)c2O[C@H]1CN(C)S(=O)(=O)c1ccccc1", "cytotoxicity call": "inactive"},
      {"smiles": "COc1ccc(S(=O)(=O)N(C)C[C@H]2Oc3ccc(N(C)C)cc3CC(=O)N([C@H](C)CO)C[C@H]2C)cc1", "cytotoxicity call": "inactive"},
      {"smiles": "C[C@H](CO)N1C[C@H](C)[C@@H](CN(C)C(=O)Nc2ccccc2C(F)(F)F)OCc2ccccc2-c2ccccc2C1=O", "cytotoxicity call": "inactive"},
      {"smiles": "C[C@H]1CN([C@@H](C)CO)C(=O)c2cc(NC(=O)CCN3CCOCC3)ccc2O[C@H]1CN(C)Cc1ccc(C(=O)O)cc1", "cytotoxicity call": "inactive"}
    ]}
  ]
}
